# ROC1-CUL1 inh = inhibitors of human ROC1-CUL1 ubiquitin ligase activity; 140,000 tested, 0.6% active; inhibition, % at 10 µM; AID 1347404, 2020; E3 ubiquitin-protein ligase RBX1 (Homo sapiens) + Cullin-1 (Homo sapiens), P62877+Q13616; in vitro K48 di-Ub FRET, acceptor:donor ratio, 45 min; in the data active means inhibition above about 25%
# Target sequence (P62877 whole entry, looked up): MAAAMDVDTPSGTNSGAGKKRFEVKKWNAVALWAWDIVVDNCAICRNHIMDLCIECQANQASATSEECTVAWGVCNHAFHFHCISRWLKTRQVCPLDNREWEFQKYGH
# Target sequence (Q13616 whole entry, looked up): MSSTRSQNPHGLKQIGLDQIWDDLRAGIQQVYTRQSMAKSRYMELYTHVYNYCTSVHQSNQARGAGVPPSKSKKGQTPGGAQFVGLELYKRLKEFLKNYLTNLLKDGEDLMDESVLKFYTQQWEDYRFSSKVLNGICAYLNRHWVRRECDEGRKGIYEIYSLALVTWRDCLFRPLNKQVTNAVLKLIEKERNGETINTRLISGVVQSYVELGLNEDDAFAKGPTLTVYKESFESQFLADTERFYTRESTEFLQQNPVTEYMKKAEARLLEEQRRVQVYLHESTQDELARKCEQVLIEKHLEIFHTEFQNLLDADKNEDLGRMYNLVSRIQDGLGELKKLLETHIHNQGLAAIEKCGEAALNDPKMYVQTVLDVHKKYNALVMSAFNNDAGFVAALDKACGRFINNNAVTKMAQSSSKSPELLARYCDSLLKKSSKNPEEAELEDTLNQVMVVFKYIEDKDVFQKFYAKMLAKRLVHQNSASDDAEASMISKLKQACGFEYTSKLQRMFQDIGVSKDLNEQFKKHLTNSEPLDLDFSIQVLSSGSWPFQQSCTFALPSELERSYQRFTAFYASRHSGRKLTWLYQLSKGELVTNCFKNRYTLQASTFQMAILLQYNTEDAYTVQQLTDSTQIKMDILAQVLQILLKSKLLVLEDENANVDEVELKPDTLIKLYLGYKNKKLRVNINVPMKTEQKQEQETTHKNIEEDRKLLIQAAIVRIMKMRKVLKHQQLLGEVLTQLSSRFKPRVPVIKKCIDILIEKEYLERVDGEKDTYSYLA
# * = called active by the depositor. The sample as a whole holds a higher share of hits than the screen did.
SMILES,ROC1-CUL1 inh
COc1ccc(C(=O)c2cc(C)ccc2OC)cc1,-1
CCCCNC(=O)CCN1C(=O)c2cccc3cccc(c23)C1=O,2
COc1cc(/C=C2\C(=O)NN(c3ccccc3)C2=O)cc(Cl)c1OCCCOc1cccc(C)c1,23
CCOc1ccc(N=C(N)N=C2N=C(CSc3ccc(Cl)cc3)CC(=O)N2)cc1,-5
CCCC1=NN2C(=N)/C(=C/c3ccc(-c4cccc(C(=O)O)c4)o3)C(=O)N=C2S1,11
Cc1ccccc1NC(=O)Cc1cccs1,6
COC(=O)c1cc(C)n(-c2ccccc2)n1,-6
Cc1ccc(/C=C/C(=O)Nc2ccccc2C(N)=O)o1,0
O=C1NN(c2ccc(Br)cc2)C(=O)/C1=C\c1ccc(O)cc1,2
O=C(Nc1ccccc1Oc1cccnc1)C1CCCN1C1CCC1 (stereo unspecified),-4
Cc1cc(C(=O)O)ccc1-c1ccc(/C=C2/SC(=O)N(C(C)C)C2=O)o1,64*
O=C(O)c1ccc(-c2ccc(/C=C3\SC(=O)N(Cc4ccccc4)C3=O)o2)cc1Cl,93*
Cc1c(Sc2c(C)n(C)n(-c3ccccc3)c2=O)c(=O)n(-c2ccccc2)n1C,2
CCCn1c(-n2nc(C)cc2C)nc2c1c(=O)[nH]c(=O)n2C,3
CCCCCCN1C(=O)/C(=C/c2cc(OC)c(OC)c(OC)c2)N(C)C1=S,3
CCc1ccc(/C=C2\C(=O)NN(c3ccc(C)cc3)C2=O)cc1,45*
CC1=NN(c2ccccc2)C(=O)/C1=C\c1ccc(C(C)(C)C)cc1,40*
Cc1cc(/C=C2/C(=O)NC(=S)N(c3ccc(Br)cc3)C2=O)c(C)n1-c1ccccc1,8
CCOc1ccc(-c2cn3c(n2)sc2cc(C(=O)NCCCN4CCCCC4)ccc23)cc1,-170
CCOc1cc(C2C(C(=O)c3cc4ccccc4o3)C(=O)C(=O)N2c2nnc(SCc3cccc4ccccc34)s2)ccc1O (stereo unspecified),23
O=C1S/C(=C\c2ccccc2)C(=O)N1Cc1ccc(F)cc1,5
Cc1ccc(N2C(=O)/C(=C/c3ccc(-c4ccc(C(=O)O)cc4)o3)C(=O)N(c3ccccc3)C2=S)cc1C,5
COCCn1c(=O)c2c(nc3n(-c4cc(C)cc(C)c4)c(C)cn23)n(C)c1=O,13
Cc1cccc(OCCOc2c(Cl)cc(Cl)cc2/C=C2\C(=O)NN(c3ccccc3)C2=O)c1,98*
COCCN(C)Cc1cnc(S(=O)(=O)C(C)C)n1Cc1ccccc1F,6
SMILES,ROC1-CUL1 inh
COc1cccc(/C=C/C(=O)C2C=C(Br)C=C(Br)C(=O)C2=O)c1 (stereo unspecified),-3
CCOc1cc(/C=C2\C(=O)NN(c3ccccc3)C2=O)cc(Br)c1OCc1c(Cl)cccc1Cl,28*
Nc1nc(N)c2sc3nc(-c4cccs4)cc(-c4ccc(F)cc4)c3c2n1,6
COc1cccc(CNc2ccc(N3CCOCC3)cc2)c1OC,11
CSC1=N/C(=C\c2cc(Br)ccc2OCC(=O)O)C(=O)S1,50*
N=C1C(Br)C(=O)Nc2nnc(-c3ccc(Cl)cc3)n21 (stereo unspecified),32*
C/C=C(\C)CN1CCC2(CCCN(Cc3ccc(F)cc3)C2=O)C1 (stereo unspecified),8
C=CCNCCCCOc1cccc(OC)c1,-7
COc1cccc(/C=C2\CCC(=C3SCCS3)C2=O)c1,-7
O=C(C#Cc1ccccc1)N1CCC(C2(Cc3ccc(F)cc3)NC(=O)N(C3CCOC3)C2=O)CC1 (stereo unspecified),-5
CCN=C1CC=C(Br)C=C(C(=O)/C=C/c2ccc(F)cc2)C1=O,27*
COc1ccc2c(c1)C=C1C(=CC(=Nc3ccc(Br)cc3)CC1(C)C)O2,54*
O=C1NN(c2ccccc2)C(=O)/C1=C/c1ccc(OCc2ccccc2)cc1,-13
COc1cccc(CNC2CCN(c3ccc(C(=O)NC(C)c4ccccc4)cc3)CC2)c1OC (stereo unspecified),8
COc1ccc(C2NC(=O)c3sc4nc5c(c(-c6ccccc6)c4c3N2)CCC5)cc1 (stereo unspecified),6
Cc1ccn2c(C(=O)NNC(=S)NCc3ccccc3)c(C)nc2c1,11
CC(=O)N1CCc2c(cnc(C)c2-c2noc(-c3c(C)nn(C)c3C)n2)C1,5
CCCn1cc(NC(=O)Cn2ccc(-c3ccccn3)n2)nn1,13
O=C1C(=O)N(c2nnc(SCc3ccc(Cl)cc3)s2)C(c2cccc(O)c2)C1C(=O)c1cc2ccccc2o1 (stereo unspecified),-8
OC(C#CC12CC3CC(CC(C3)C1)C2)c1ccccn1 (stereo unspecified),12
O=C1C(=O)/C(=C/c2ccccc2)CCC/C1=C/c1ccccc1,-1
CCOc1cc[n+](CC)c(-c2ccccc2)n1,0
N#C/C(=C/C(=O)c1ccccc1)c1ccc([N+](=O)[O-])o1,85*
Nc1nc2ccc(N)c(Cl)c2c(=O)[nH]1,-5

# Compound activity from PubChem BioAssay.
